We go through six molecules from ChEMBL document CHEMBL1961873, “Compounds: GSK PKIS; Assays: Nanosyn kinase panel” (2012).

Assay [1] addresses Tyrosine-protein kinase Fyn (Homo sapiens) (UniProt P06241). As to conditions: at 1 µM.
For assay [2], the target named is Tyrosine-protein kinase HCK (Homo sapiens) (UniProt P08631). The settings on record: at 0.1 µM.
Assay [3] shares this target. As to conditions: at 1 µM.
The target of assay [4] is Insulin-like growth factor 1 receptor (Homo sapiens) (UniProt P08069). The settings on record: at 0.1 µM.
Assay [5] shares this target. The settings on record: at 1 µM.
Assay [6] concerns the target Insulin receptor (Homo sapiens) (UniProt P06213). The settings on record: at 0.1 µM.
For assay [7] the target is unchanged. As to conditions: at 1 µM.
In assay [8] the target is Insulin receptor-related protein (Homo sapiens) (UniProt P14616). As to conditions: at 0.1 µM.
Assay [9] shares this target. As to conditions: at 1 µM.
Assay [10] deals with T1, Tyrosine-protein kinase ITK/TSK (Homo sapiens) (UniProt Q08881).
T1 sequence (whole entry): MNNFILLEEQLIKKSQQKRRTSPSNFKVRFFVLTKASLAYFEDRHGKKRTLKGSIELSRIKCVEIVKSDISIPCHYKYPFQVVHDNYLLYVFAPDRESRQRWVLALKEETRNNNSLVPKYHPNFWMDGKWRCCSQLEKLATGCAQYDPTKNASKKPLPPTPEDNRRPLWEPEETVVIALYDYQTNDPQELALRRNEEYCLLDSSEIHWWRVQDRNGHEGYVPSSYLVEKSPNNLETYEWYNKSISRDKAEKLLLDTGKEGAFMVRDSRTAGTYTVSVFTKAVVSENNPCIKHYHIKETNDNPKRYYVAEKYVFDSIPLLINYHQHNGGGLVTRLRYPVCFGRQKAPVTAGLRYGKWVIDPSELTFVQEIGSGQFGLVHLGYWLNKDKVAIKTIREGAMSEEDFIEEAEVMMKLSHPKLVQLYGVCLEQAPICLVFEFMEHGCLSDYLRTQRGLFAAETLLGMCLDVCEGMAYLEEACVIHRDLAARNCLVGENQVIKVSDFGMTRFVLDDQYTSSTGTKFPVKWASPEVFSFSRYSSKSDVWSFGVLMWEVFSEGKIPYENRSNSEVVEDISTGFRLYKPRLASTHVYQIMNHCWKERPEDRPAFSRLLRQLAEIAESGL
The settings on record: at 0.1 µM.

Assay [11] deals with T1, Tyrosine-protein kinase ITK/TSK (Homo sapiens). As to conditions: at 1 µM.
The target of assay [12] is Tyrosine-protein kinase JAK1 (Homo sapiens) (UniProt P23458). The settings on record: at 0.1 µM.
For assay [13] the target is unchanged. The settings on record: at 1 µM.
The target of assay [14] is Tyrosine-protein kinase JAK2 (Homo sapiens) (UniProt O60674). The settings on record: at 0.1 µM.
Assay [15] has the same target. As to conditions: at 1 µM.
Assay [16] deals with T2, Tyrosine-protein kinase JAK3 (Homo sapiens) (UniProt P52333).
T2 sequence (whole entry): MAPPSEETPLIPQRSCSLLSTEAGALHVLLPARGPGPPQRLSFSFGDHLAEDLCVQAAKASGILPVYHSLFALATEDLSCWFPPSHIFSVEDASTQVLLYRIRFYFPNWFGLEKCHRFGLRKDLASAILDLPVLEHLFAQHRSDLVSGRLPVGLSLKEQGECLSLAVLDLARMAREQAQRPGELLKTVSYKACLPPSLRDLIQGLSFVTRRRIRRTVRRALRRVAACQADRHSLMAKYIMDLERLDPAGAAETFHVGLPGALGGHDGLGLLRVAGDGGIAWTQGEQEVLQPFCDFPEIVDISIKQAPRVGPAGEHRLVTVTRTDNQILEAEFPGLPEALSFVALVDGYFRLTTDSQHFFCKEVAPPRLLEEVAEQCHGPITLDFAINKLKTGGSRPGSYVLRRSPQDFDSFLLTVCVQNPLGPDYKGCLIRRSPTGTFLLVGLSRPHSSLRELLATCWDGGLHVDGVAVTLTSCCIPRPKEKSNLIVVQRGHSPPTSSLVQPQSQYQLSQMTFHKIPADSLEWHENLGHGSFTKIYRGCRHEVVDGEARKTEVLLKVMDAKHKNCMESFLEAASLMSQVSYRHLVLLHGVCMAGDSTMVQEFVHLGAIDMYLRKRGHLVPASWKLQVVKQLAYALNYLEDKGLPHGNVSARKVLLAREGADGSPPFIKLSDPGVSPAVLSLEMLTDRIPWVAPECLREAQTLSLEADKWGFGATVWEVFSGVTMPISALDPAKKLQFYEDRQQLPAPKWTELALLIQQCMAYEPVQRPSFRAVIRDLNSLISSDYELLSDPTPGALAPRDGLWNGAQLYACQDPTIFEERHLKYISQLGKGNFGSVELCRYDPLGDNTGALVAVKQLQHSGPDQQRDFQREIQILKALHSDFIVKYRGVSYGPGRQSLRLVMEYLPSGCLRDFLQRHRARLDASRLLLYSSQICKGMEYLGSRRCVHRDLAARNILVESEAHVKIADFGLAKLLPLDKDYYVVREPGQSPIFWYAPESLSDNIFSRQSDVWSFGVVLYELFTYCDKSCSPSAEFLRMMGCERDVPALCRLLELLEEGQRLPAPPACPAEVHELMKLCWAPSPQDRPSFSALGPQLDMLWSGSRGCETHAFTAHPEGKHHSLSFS
The settings on record: at 0.1 µM.

Assay [17] has as its target T2, Tyrosine-protein kinase JAK3 (Homo sapiens). As to conditions: at 1 µM.
In assay [18] the target is Vascular endothelial growth factor receptor 2 (Homo sapiens) (UniProt P35968). The settings on record: at 0.1 µM.
For assay [19] the target is unchanged. The settings on record: at 1 µM.
Assay [20] concerns the target Mast/stem cell growth factor receptor Kit (Homo sapiens) (UniProt P10721). The settings on record: at 0.1 µM.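 Note: values are mean inhibition of KIT, from the GSK PKIS dataset.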

Molecules are shown by their SMILES.

Chain of Mast/stem cell growth factor receptor Kit (Homo sapiens) (P10721 whole entry): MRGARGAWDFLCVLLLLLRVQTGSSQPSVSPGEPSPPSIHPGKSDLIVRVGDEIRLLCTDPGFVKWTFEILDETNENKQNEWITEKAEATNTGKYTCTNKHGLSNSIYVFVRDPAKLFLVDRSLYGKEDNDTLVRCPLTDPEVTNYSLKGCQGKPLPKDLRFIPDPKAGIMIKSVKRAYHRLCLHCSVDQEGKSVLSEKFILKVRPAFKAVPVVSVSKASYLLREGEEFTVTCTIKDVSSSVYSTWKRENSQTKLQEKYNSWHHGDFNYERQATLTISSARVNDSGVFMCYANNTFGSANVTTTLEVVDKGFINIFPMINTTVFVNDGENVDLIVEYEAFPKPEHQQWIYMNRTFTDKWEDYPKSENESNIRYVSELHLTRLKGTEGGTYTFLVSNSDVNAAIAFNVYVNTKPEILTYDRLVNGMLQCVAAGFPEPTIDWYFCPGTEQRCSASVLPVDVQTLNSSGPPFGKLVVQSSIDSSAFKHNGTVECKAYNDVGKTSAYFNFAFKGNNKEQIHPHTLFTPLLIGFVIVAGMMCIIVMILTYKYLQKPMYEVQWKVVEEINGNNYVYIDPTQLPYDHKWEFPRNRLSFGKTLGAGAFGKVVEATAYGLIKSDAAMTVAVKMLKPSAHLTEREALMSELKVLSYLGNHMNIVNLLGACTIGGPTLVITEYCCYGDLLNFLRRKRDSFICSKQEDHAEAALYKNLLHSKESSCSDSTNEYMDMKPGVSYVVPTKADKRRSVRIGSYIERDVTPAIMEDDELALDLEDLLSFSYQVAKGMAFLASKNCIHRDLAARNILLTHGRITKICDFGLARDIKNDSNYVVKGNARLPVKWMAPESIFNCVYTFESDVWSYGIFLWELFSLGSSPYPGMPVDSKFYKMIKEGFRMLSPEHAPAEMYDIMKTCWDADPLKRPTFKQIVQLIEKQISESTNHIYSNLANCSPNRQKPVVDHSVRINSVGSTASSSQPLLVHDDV
Chain of Tyrosine-protein kinase JAK1 (Homo sapiens) (P23458 whole entry): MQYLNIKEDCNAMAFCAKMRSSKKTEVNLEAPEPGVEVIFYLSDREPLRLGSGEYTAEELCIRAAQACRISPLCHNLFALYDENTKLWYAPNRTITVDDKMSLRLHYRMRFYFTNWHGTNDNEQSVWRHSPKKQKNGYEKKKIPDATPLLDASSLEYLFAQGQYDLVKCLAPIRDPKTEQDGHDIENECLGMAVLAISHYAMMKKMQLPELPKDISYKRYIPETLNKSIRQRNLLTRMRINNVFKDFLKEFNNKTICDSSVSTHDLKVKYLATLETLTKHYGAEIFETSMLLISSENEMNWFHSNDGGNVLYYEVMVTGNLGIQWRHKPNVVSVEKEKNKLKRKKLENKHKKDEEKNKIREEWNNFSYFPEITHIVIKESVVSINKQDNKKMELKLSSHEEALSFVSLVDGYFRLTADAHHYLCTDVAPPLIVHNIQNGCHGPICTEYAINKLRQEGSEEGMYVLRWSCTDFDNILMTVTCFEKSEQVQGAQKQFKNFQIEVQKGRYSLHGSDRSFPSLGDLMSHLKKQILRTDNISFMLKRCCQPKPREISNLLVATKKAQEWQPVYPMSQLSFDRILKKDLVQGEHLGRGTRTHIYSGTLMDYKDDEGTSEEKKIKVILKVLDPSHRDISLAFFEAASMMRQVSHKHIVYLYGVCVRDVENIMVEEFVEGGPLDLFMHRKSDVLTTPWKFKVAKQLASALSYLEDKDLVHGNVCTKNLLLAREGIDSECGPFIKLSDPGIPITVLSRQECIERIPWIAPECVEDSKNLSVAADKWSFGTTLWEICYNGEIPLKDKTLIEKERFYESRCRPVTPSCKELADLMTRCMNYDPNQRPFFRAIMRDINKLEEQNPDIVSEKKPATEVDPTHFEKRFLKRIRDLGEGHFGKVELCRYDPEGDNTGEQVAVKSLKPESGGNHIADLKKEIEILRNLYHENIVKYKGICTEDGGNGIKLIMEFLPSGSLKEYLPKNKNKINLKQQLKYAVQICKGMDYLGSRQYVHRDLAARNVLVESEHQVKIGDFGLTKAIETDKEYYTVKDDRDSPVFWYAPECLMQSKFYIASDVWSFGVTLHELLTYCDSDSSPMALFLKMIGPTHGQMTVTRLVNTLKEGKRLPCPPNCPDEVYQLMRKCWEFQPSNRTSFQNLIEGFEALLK
Chain of Tyrosine-protein kinase JAK2 (Homo sapiens) (O60674 whole entry): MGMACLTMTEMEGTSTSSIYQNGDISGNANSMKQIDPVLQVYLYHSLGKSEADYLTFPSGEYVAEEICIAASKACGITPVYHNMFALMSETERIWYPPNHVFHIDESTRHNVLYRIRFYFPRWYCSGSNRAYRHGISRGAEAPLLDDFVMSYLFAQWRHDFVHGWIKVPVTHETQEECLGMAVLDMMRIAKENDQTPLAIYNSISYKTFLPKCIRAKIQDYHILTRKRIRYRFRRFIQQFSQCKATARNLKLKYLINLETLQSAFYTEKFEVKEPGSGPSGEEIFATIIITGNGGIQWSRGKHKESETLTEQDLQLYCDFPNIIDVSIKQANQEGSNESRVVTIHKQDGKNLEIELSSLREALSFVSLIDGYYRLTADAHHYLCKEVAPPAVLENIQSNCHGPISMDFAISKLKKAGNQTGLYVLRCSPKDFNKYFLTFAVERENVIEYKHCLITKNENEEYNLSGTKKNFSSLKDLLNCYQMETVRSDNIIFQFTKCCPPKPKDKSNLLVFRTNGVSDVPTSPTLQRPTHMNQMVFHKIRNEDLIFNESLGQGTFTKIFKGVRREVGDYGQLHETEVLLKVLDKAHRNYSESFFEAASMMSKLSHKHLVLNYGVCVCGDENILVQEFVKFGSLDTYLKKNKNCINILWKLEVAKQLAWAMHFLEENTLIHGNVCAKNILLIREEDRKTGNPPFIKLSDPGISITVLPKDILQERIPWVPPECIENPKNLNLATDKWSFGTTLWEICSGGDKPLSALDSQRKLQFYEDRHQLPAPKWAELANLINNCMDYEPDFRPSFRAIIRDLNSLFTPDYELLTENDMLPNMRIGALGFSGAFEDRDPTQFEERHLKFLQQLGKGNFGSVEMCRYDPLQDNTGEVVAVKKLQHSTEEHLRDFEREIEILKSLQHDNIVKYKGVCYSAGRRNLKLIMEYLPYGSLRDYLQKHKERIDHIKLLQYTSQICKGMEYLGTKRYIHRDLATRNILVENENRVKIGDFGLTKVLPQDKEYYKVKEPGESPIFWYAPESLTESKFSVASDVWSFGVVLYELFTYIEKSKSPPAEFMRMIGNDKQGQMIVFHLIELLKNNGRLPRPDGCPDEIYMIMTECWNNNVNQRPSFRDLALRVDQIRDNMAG
Chain of Tyrosine-protein kinase Fyn (Homo sapiens) (P06241 2-537 limits assumed): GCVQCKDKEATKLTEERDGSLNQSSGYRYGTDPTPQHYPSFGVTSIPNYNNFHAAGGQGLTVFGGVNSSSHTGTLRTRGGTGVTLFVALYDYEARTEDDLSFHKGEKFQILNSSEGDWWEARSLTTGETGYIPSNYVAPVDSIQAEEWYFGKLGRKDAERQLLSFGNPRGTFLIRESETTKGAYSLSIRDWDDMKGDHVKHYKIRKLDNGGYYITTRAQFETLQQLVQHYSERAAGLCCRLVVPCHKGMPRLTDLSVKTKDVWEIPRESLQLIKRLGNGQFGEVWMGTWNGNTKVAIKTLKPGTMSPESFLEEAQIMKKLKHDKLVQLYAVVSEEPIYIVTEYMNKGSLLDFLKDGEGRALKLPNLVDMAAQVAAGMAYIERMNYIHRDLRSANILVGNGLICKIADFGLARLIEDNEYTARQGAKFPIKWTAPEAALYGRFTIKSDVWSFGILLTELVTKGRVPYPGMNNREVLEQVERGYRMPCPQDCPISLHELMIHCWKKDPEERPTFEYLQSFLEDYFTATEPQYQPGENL
Chain of Insulin receptor-related protein (Homo sapiens) (P14616 27-742 limits assumed): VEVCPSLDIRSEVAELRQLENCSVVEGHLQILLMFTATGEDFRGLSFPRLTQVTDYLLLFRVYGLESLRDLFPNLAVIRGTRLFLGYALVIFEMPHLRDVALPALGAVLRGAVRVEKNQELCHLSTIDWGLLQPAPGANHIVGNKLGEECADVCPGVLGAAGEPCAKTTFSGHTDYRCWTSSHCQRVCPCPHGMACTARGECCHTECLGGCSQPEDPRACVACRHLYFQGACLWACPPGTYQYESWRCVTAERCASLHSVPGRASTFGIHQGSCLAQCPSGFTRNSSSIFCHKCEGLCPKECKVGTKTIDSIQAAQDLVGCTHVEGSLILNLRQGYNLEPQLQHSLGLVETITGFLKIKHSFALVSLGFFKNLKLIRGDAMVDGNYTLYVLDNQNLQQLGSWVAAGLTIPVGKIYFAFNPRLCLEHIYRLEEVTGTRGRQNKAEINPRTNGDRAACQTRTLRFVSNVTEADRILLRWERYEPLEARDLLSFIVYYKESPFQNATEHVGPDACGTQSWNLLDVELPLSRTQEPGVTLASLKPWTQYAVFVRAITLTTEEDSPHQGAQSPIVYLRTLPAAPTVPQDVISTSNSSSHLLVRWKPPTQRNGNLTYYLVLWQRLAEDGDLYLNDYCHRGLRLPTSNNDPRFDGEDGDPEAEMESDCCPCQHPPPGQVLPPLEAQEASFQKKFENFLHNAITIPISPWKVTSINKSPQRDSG
Chain of Insulin receptor-related protein (Homo sapiens) (P14616 747-1297 limits assumed): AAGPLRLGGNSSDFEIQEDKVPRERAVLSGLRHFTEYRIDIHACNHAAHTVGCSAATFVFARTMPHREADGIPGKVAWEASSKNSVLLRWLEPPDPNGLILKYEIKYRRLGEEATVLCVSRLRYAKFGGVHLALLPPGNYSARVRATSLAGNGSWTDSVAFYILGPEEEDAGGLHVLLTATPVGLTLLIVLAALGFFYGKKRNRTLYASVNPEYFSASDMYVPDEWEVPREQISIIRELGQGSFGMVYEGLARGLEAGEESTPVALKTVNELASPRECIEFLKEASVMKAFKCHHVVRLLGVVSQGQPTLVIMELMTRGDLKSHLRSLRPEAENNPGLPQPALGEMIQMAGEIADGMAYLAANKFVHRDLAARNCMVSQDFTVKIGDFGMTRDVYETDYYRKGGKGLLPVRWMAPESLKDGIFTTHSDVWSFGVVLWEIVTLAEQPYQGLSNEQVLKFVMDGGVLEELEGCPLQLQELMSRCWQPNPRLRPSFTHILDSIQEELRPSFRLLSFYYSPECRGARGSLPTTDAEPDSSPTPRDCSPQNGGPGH

Turning to `COc1ccc(-c2nn3ncccc3c2-c2ccnc(Nc3ccc4c(c3)OCCO4)n2)cc1`, the inhibition – broadly, the change of the read-out against control, counted positive when it falls – in [1] is 36.6%; in [2], 13.4%; in [3] it was 46%; in assay [4] it was -3.1%; in assay [5] it was 7.28%; in [6], 1.21%. Further, the inhibition was 24.1% in assay [7]; 0.02% in [8]; 3.24% in assay [9]; -1.45% in assay [10]; 0.71% in assay [11]; 1.48% in assay [12]. Also, the inhibition in assay [13] was 1.48%; in assay [14], -0.19%; in assay [15], -0.78%; in assay [16], -1.66%; in assay [17], -0.04%; in assay [18], 11.3%. For the same molecule, the results for the inhibition in [19] and in [20] were 64% and 40.5%, respectively.

On to `COc1cc2c(cc1Nc1nc(Nc3ccsc3C(N)=O)c3cc[nH]c3n1)N(C(=O)CN(C)C)CCC2(C)C`, for which the inhibition is 1.15% in assay [1]; 6.46% in [2]; 12.9% in assay [3]; 98.1% in assay [4]; 97.1% in assay [5]; 98.7% in [6]. Moreover, the inhibition in assay [7] is 98%; in [8], 98%; in [9] it was 97.9%; in assay [10], 1.74%; in assay [11], 3.88%; in assay [12] it was 4.13%. The inhibition stood at 2.78% in [13]; 0.97% in [14]; 0.03% in [15]; 0.41% in assay [16]; 1.42% in assay [17]; 8.34% in assay [18]. The inhibition in assay [19] stood at 14.1%; in assay [20] it was 18.8%.

For `CN1CCC(n2cnc(-c3ccc(F)cc3)c2-c2ccnc(N)n2)CC1`, the inhibition in assay [1] amounted to 7.42%; in assay [2], 3.15%; in assay [3], 7.9%; in assay [4], 0.43%; in [5], 3.19%; in assay [6], 2.01%. The inhibition in assay [7] worked out at 5.41%; in assay [8], 0.89%; in [9], 1.43%; in assay [10], 1.04%; in [11] it was 6.65%; in [12] it was 1.99%. The inhibition in assay [13] was 8.12%; in assay [14], 0.06%; in assay [15], 0.49%; in assay [16], -0.36%; in assay [17], -2.05%; in [18] it was 3.28%. The inhibition came to 10.8% in assay [19] and 1.87% in assay [20].

Consider `CNC(=O)c1cccc(C#Cc2cncnc2Nc2ccc(OCc3cccc(F)c3)c(Cl)c2)c1`, for which the inhibition in [1] was 5.06%; in assay [2] it was 2.16%; in assay [3], 2.54%; in assay [4], -0.34%; in assay [5], -0.55%; in assay [6], -2.02%. For the same molecule, the inhibition in [7] is -0.61%; in [8], 0.75%; in assay [9] it was 0.96%; in [10], -0.18%; in assay [11], -0.18%; in assay [12] it was -1.06%. The inhibition was 7.9% in [13]; 0.28% in [14]; 1.34% in [15]; -1.04% in assay [16]; 1.79% in [17]; 1.34% in assay [18]. In addition, the inhibition in assay [19] stood at 3.79%; in assay [20], 2.56%.

As for `CCCN(CCS(C)(=O)=O)Cc1ccc(-c2ccc3ncnc(Nc4ccc(OCc5cccc(F)c5)c(Cl)c4)c3c2)o1`, the inhibition in assay [1] was 2.14%; in assay [2], 4.4%; in assay [3], 8.65%; in assay [4] it was 0.58%; in assay [5] it was 1.93%; in assay [6] it was 5.38%. The inhibition in assay [7] was 5.24%; in assay [8], 0.9%; in assay [9] it was 1.54%; in assay [10], 0.49%; in assay [11] it was 1.15%; in assay [12] it was -0.11%. Further, the inhibition was found to be 4.59% in assay [13]; 0.69% in [14]; 3.22% in assay [15]; 0.2% in assay [16]; 2.79% in [17]; 4.89% in assay [18]. Further, the inhibition in assay [19] was found to be 8.91%; in assay [20] it was 2.87%.

Regarding `CNC(=O)c1cncc(/C=C/c2ccccc2Cl)c1`, the inhibition is 6.88% in [1]; 1.18% in [2]; 11.3% in assay [3]; 6.84% in assay [4]; 5.76% in [5]; -1.75% in assay [6]. In addition, the inhibition in assay [7] was -1.65%; in assay [8], -0.5%; in [9] it was -1.16%; in assay [10], 1.6%; in assay [11], 2.43%; in assay [12] it was 1.61%. Further, the inhibition in assay [13] turned out to be 10.6%; in assay [14] it was 0.26%; in assay [15], 1.2%; in [16], 1.51%; in assay [17], 2.32%; in [18], 0.94%. In addition, the inhibition was 8.36% in assay [19] and 0.25% in assay [20].
